# Laboratory results from PubChem BioAssay AID1159580 (chemical genetic matrix, 2015).
# In all, about 5,500 compounds went through this assay and about 2,000 (36%) were called active. Another 18% or so got no clear call; they are omitted. This is one part of the list. Values without a mark were called inactive. Cut-off read from the data, not from the text of the source: active = normalized growth mostly below about 0.91 (no sharp cut-off); inconclusive = no clear call, values can overlap the other calls; inactive = mostly above about 0.92.
# Assay: chemical genetic growth profiling, strain panel (AID 1159580);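 note: tested at 20 µM; growth read once vehicle control cultures reached saturation at 30 °C; 1 = growth at the plate median or of vehicle wells; lower values mean less growth of the strain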
# Details: growth OD
smiles,measurement,setting,value
CCOP(=S)(OCC)SCn1c(=O)oc2cc(Cl)ccc21,normalized growth,"S. cerevisiae deletion strains, locus YJR043C, strain POL32, stronger effect = lower value",1.01
same,normalized growth,"S. cerevisiae deletion strains, locus YJR075W, strain HOC1, stronger effect = lower value",0.995
same,normalized growth,"S. cerevisiae deletion strains, locus YKL009W, strain mrt4, stronger effect = lower value",0.98
same,normalized growth,"S. cerevisiae deletion strains, locus YKL068W, stronger effect = lower value",1
same,normalized growth,"S. cerevisiae deletion strains, locus YKL085W, strain MDH1 (second series), stronger effect = lower value",0.989
same,normalized growth,"S. cerevisiae deletion strains, locus YKL085W, strain MDH1, stronger effect = lower value",0.989
same,normalized growth,"S. cerevisiae deletion strains, locus YKL160W, strain elf1, stronger effect = lower value",0.968
same,normalized growth,"S. cerevisiae deletion strains, locus YKL190W, strain CNB1, stronger effect = lower value",1.01
same,normalized growth,"S. cerevisiae deletion strains, locus YKR001C, strain vps1, stronger effect = lower value",0.982
same,normalized growth,"S. cerevisiae deletion strains, locus YKR026C, strain gcn3, stronger effect = lower value",0.947
same,normalized growth,"S. cerevisiae deletion strains, locus YKR091W, strain srl3, stronger effect = lower value",0.963
same,normalized growth,"S. cerevisiae deletion strains, locus YLL001W, strain dnm1, stronger effect = lower value",0.967
same,normalized growth,"S. cerevisiae deletion strains, locus YLL026W, stronger effect = lower value",0.954
same,normalized growth,"S. cerevisiae deletion strains, locus YLL041C, strain sdh2, stronger effect = lower value",0.954
same,normalized growth,"S. cerevisiae deletion strains, locus YLR027C, strain aat2, stronger effect = lower value",0.954
same,normalized growth,"S. cerevisiae deletion strains, locus YLR039C, strain RIC1, stronger effect = lower value",0.97
same,normalized growth,"S. cerevisiae deletion strains, locus YLR058C, strain SHM2, stronger effect = lower value",1
same,normalized growth,"S. cerevisiae deletion strains, locus YLR102C, strain apc9, stronger effect = lower value",0.995
same,normalized growth,"S. cerevisiae deletion strains, locus YLR221C, strain rsa3, stronger effect = lower value",0.964
same,normalized growth,"S. cerevisiae deletion strains, locus YLR258W, strain gsy2, stronger effect = lower value",0.93
same,normalized growth,"S. cerevisiae deletion strains, locus YLR262C, strain YPT6 (second series), stronger effect = lower value",0.8 (active)
same,normalized growth,"S. cerevisiae deletion strains, locus YLR262C, strain YPT6, stronger effect = lower value",0.969
same,normalized growth,"S. cerevisiae deletion strains, locus YLR268W, strain sec22, stronger effect = lower value",0.987
same,normalized growth,"S. cerevisiae deletion strains, locus YLR320W, strain mms22, stronger effect = lower value",0.942
same,normalized growth,"S. cerevisiae deletion strains, locus YLR330W, strain CHS5, stronger effect = lower value",0.985
same,normalized growth,"S. cerevisiae deletion strains, locus YLR342W, strain FKS1 (second series), stronger effect = lower value",1.05
same,normalized growth,"S. cerevisiae deletion strains, locus YLR342W, strain FKS1, stronger effect = lower value",0.93
same,normalized growth,"S. cerevisiae deletion strains, locus YLR357W, strain rsc2, stronger effect = lower value",0.949
same,normalized growth,"S. cerevisiae deletion strains, locus YLR370C, strain arc18, stronger effect = lower value",0.962
same,normalized growth,"S. cerevisiae deletion strains, locus YLR371W, strain rom2, stronger effect = lower value",1
same,normalized growth,"S. cerevisiae deletion strains, locus YLR384C, strain iki3, stronger effect = lower value",0.971
same,normalized growth,"S. cerevisiae deletion strains, locus YLR418C, strain cdc73, stronger effect = lower value",0.97
same,normalized growth,"S. cerevisiae deletion strains, locus YML016C, strain PPZ1, stronger effect = lower value",0.996
same,normalized growth,"S. cerevisiae deletion strains, locus YML032C, strain rad52, stronger effect = lower value",0.998
same,normalized growth,"S. cerevisiae deletion strains, locus YML120C, strain ndi1, stronger effect = lower value",0.965
same,normalized growth,"S. cerevisiae deletion strains, locus YML124C, strain tub3, stronger effect = lower value",0.991
same,normalized growth,"S. cerevisiae deletion strains, locus YMR058W, strain fet3, stronger effect = lower value",0.966
same,normalized growth,"S. cerevisiae deletion strains, locus YMR078C, strain ctf18, stronger effect = lower value",0.989
same,normalized growth,"S. cerevisiae deletion strains, locus YMR125W, strain sto1, stronger effect = lower value",0.961
same,normalized growth,"S. cerevisiae deletion strains, locus YMR129W, stronger effect = lower value",0.949
same,normalized growth,"S. cerevisiae deletion strains, locus YMR205C, strain PFK2, stronger effect = lower value",0.895
same,normalized growth,"S. cerevisiae deletion strains, locus YMR223W, strain ubp8, stronger effect = lower value",0.998
same,normalized growth,"S. cerevisiae deletion strains, locus YMR231W, strain pep5, stronger effect = lower value",0.973
same,normalized growth,"S. cerevisiae deletion strains, locus YMR263W, strain SAP30, stronger effect = lower value",1
same,normalized growth,"S. cerevisiae deletion strains, locus YMR307W, strain GAS1, stronger effect = lower value",1.03
same,normalized growth,"S. cerevisiae deletion strains, locus YNL067W, strain RPL9B, stronger effect = lower value",0.993
same,normalized growth,"S. cerevisiae deletion strains, locus YNL071W, strain lat1, stronger effect = lower value",0.91 (active)
same,normalized growth,"S. cerevisiae deletion strains, locus YNL128W, strain TEP1, stronger effect = lower value",0.989
same,normalized growth,"S. cerevisiae deletion strains, locus YNL153C, strain GIM3, stronger effect = lower value",0.994
same,normalized growth,"S. cerevisiae deletion strains, locus YNL209W, strain ssb2, stronger effect = lower value",0.983
same,normalized growth,"S. cerevisiae deletion strains, locus YNL233W, strain BNI4, stronger effect = lower value",0.995
same,normalized growth,"S. cerevisiae deletion strains, locus YNL248C, strain rpa49, stronger effect = lower value",0.966
same,normalized growth,"S. cerevisiae deletion strains, locus YNL250W, strain rad50, stronger effect = lower value",0.993
same,normalized growth,"S. cerevisiae deletion strains, locus YNL271C, strain bni1, stronger effect = lower value",0.992
same,normalized growth,"S. cerevisiae deletion strains, locus YNL298W, strain CLA4, stronger effect = lower value",0.997
same,normalized growth,"S. cerevisiae deletion strains, locus YNL307C, strain MCK1, stronger effect = lower value",0.991
same,normalized growth,"S. cerevisiae deletion strains, locus YNL322C, strain KRE1 (second series), stronger effect = lower value",0.958
same,normalized growth,"S. cerevisiae deletion strains, locus YNL322C, strain KRE1, stronger effect = lower value",1
same,normalized growth,"S. cerevisiae deletion strains, locus YNR049C, strain mso1, stronger effect = lower value",0.961
same,normalized growth,"S. cerevisiae deletion strains, locus YNR052C, strain pop2, stronger effect = lower value",0.992
same,normalized growth,"S. cerevisiae deletion strains, locus YOL006C, strain TOP1, stronger effect = lower value",0.981
same,normalized growth,"S. cerevisiae deletion strains, locus YOL012C, strain htz1",1.68
same,normalized growth,"S. cerevisiae deletion strains, locus YOL147C, strain pex11, stronger effect = lower value",0.996
same,normalized growth,"S. cerevisiae deletion strains, locus YOR001W, strain rrp6, stronger effect = lower value",0.969
same,normalized growth,"S. cerevisiae deletion strains, locus YOR061W, strain CKA2, stronger effect = lower value",0.985
same,normalized growth,"S. cerevisiae deletion strains, locus YOR069W, strain VPS5, stronger effect = lower value",1
same,normalized growth,"S. cerevisiae deletion strains, locus YOR070C, strain gyp1, stronger effect = lower value",0.961
same,normalized growth,"S. cerevisiae deletion strains, locus YOR080W, strain dia2, stronger effect = lower value",0.961
same,normalized growth,"S. cerevisiae deletion strains, locus YOR083W, strain WHI5, stronger effect = lower value",0.961
same,normalized growth,"S. cerevisiae deletion strains, locus YOR106W, strain vam3, stronger effect = lower value",0.963
same,normalized growth,"S. cerevisiae deletion strains, locus YOR136W, strain idh2, stronger effect = lower value",0.999
same,normalized growth,"S. cerevisiae deletion strains, locus YOR144C, strain elg1, stronger effect = lower value",0.982
same,normalized growth,"S. cerevisiae deletion strains, locus YOR184W, strain ser1, stronger effect = lower value",0.978
same,normalized growth,"S. cerevisiae deletion strains, locus YOR265W, strain rbl2, stronger effect = lower value",0.952
same,normalized growth,"S. cerevisiae deletion strains, locus YOR270C, strain vph1, stronger effect = lower value",0.963
same,normalized growth,"S. cerevisiae deletion strains, locus YOR290C, strain snf2, stronger effect = lower value",0.963
same,normalized growth,"S. cerevisiae deletion strains, locus YOR316C, strain cot1, stronger effect = lower value",0.991
same,normalized growth,"S. cerevisiae deletion strains, locus YPL051W, strain arl3, stronger effect = lower value",0.953
same,normalized growth,"S. cerevisiae deletion strains, locus YPL055C, strain LGE1, stronger effect = lower value",0.981
same,normalized growth,"S. cerevisiae deletion strains, locus YPL078C, strain atp4, stronger effect = lower value",0.962
same,normalized growth,"S. cerevisiae deletion strains, locus YPL106C, strain sse1, stronger effect = lower value",0.994
same,normalized growth,"S. cerevisiae deletion strains, locus YPL240C, strain hsp82, stronger effect = lower value",0.948
same,normalized growth,"S. cerevisiae deletion strains, locus YPL241C, strain CIN2, stronger effect = lower value",0.994
same,normalized growth,"S. cerevisiae deletion strains, locus YPR119W, strain clb2, stronger effect = lower value",0.99
same,normalized growth,"S. cerevisiae deletion strains, locus YPR141C, strain kar3, stronger effect = lower value",0.993
same,normalized growth,"S. cerevisiae deletion strains, locus YPR163C, strain tif3, stronger effect = lower value",0.993
same,normalized growth,"S. cerevisiae deletion strains, locus YPR167C, strain met16, stronger effect = lower value",0.984
same,normalized growth,"S. cerevisiae deletion strains, strain wtn01, stronger effect = lower value",0.99
same,normalized growth,"S. cerevisiae strains, strain wild type, stronger effect = lower value",0.993
